Source: PubChem
The entries come from a sample that favours hits as a whole.
KDM5B inh: inhibitors of human KDM5B histone demethylase | Q9UGL1 | KDM5B demethylase, FDH-coupled NADH fluorescence (FDH is formaldehyde dehydrogenase) | Potency, µM (series often up to 57.7 µM), hits mostly inhibitors | 2.6% of 220,000 active; active = well fitted inhibition curve with a large enough effect; note: nearly all actives have a fitted effect of over 70% in size
Target sequence (Q9UGL1 whole entry, looked up): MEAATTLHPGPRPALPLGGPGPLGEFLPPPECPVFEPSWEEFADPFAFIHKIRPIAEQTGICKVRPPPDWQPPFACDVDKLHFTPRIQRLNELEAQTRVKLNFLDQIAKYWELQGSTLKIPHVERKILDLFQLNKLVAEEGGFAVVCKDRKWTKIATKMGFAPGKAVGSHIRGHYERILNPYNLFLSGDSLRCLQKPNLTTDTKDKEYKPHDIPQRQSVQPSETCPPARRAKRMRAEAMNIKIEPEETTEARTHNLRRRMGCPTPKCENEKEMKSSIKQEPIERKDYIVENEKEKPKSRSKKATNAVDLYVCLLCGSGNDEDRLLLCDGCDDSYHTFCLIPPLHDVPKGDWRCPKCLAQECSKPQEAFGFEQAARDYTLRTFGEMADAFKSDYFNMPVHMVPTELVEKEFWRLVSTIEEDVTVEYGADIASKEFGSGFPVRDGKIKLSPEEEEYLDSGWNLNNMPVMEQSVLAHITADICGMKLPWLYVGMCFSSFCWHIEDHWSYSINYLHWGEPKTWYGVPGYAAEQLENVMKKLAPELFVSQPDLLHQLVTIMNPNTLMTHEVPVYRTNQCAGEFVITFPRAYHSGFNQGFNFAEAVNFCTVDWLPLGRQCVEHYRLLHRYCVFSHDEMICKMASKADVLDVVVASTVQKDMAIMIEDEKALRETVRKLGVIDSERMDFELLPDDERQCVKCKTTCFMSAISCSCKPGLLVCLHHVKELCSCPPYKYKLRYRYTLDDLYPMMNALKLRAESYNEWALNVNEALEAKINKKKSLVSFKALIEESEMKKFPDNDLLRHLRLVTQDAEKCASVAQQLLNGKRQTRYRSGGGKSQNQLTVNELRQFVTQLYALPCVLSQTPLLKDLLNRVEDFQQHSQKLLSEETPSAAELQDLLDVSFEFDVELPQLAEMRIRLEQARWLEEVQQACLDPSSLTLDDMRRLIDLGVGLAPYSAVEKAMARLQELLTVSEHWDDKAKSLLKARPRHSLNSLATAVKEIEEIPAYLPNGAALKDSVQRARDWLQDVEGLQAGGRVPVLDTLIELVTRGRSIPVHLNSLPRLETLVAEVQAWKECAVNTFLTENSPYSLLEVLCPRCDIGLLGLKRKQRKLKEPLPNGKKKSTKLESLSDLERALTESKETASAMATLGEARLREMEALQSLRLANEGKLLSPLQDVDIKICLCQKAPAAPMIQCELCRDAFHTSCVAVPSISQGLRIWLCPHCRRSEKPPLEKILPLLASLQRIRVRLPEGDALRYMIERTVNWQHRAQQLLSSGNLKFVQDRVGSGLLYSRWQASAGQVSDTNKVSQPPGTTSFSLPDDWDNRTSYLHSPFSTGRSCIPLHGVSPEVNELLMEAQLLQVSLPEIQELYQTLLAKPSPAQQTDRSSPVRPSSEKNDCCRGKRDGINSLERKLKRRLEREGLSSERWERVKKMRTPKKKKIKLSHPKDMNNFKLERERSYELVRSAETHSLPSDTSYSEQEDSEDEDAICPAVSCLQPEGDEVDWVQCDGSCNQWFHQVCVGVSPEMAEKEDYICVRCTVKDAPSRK
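Here, H3K4me3 peptide (12.5 µM in substrate mix) is demethylated by KDM5BΔAP, 200 nM final, after 10 min compound exposure. Formaldehyde product is coupled through FDH (0.25 U/mL in mix) to NADH fluorescence; 30-min ΔRFU feeds dose-response curves.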
Hits are given with their value; ! = repeats disagree.

How did CCc1ccccc1-n1nc(-c2c(C)nc3scc(CC(=O)NCCC(C)C)n3c2=O)cc1C do in these assays?
KDM5B inh: 25µM

How did COc1ccc(-c2noc([C@@H]3C[C@@H](O)CN3Cc3cccc(C#N)c3)n2)cc1 do in these assays?
KDM5B inh: inactive

How did COCC1CN(C)CC12CCN(Cc1cc(C)nn1C)CC2 (stereo not given) do in these assays?
KDM5B inh: inactive

How did CC(=O)c1c(C)nn(CCC(=O)N[C@@H]2CCOC[C@H]2OCCO)c1C do in these assays?
KDM5B inh: inactive

How did CC(=O)C1=C(O)C(=O)NC1c1ccccc1F (stereo not given) do in these assays?
KDM5B inh: inactive

How did Cc1ccccc1-c1cc(C(=O)NCCC(N)=O)c2c(c1)N(C)CCO2 do in these assays?
KDM5B inh: 32µM

How did O=[S+]([O-])(c1cccnc1)c1nnn2c1nc(N1CCOCC1)c1ccccc12 do in these assays?
KDM5B inh: inactive

Results for O=C(Nc1ccc(NC(=O)C2CCN(c3nc4ccccc4o3)CC2)cc1)C1CC1 ?
KDM5B inh: inactive

Results for CC(C)CN1CC[C@H](c2nc3ncccc3[nH]2)C1 ?
KDM5B inh: inactive

Results for CCC(=O)N(C1CCOCC1)C1CCN(S(=O)(=O)c2cccnc2)CC1 ?
KDM5B inh: inactive

Results for CCCc1cc(=O)[nH]c(SCc2nc(-c3cccc(OC)c3)no2)n1 ?
KDM5B inh: inactive

What do the screens show for `Cc1ccc(NC(=O)Nc2nnc(N(C)Cc3ccccc3)s2)c(C)c1`?
KDM5B inh: inactive

Results for COc1ccc(OC2CCN(C(C)=O)CC2)c(C(=O)NC(C)c2cn(C)nc2C)c1 (stereo not given) ?
KDM5B inh: 32µM

Results for Cc1ccc(S(=O)(=O)NCCc2ccc(S(N)(=O)=O)cc2)c(C)c1 ?
KDM5B inh: inactive

Results for Fc1ccc(-c2cnc3n2C[C@H](CNC2CCCC2)OC3)cc1 ?
KDM5B inh: inactive

What do the screens show for `CC(=O)N1C[C@@H](CN(C)C)[C@H](NC(=O)c2ccccc2OC(F)(F)F)C1`?
KDM5B inh: inactive

What do the screens show for `O=C(c1nc(-c2ccc(Cl)cc2)c2ccccn12)N1CCCC1`?
KDM5B inh: inactive

How did COc1cc(CNC(=O)Cc2ccsc2)ccn1 do in these assays?
KDM5B inh: inactive

What do the screens show for `O=C(c1cc2ccccc2oc1=O)N1CCN(c2cccc(Cl)c2)CC1`?
KDM5B inh: inactive

How did O=C(Cc1cccc2ccccc12)NCCc1ccccn1 do in these assays?
KDM5B inh: inactive

What do the screens show for `Cc1nc(Nc2cccc(C(F)(F)F)c2)sc1C(=O)N(C)C`?
KDM5B inh: inactive

Results for Cc1cccc(-n2nc(-c3c(C)nc4scc(CC(=O)NCCC(C)C)n4c3=O)cc2C)c1 ?
KDM5B inh: 25µM

Results for CN1CCCN(S(=O)(=O)c2cccc(Br)c2)c2ccccc21 ?
KDM5B inh: 14µM

How did O=C(c1ccc(N2CC3CC(C2)[C@H]2CCCC(=O)N2C3)nc1)N1CCN(c2ccc(F)cc2)CC1 (stereo not given in full) do in these assays?
KDM5B inh: inactive

What do the screens show for `COc1ccc(CCc2nc3nccc(-c4cccs4)n3n2)cc1`?
KDM5B inh: inactive

How did O=C(c1cccc(Cl)c1)N1CCC(N2CCCCCC2=O)CC1 do in these assays?
KDM5B inh: inactive

How did COc1ccc2oc(=O)c(-c3csc(Nc4ccc(Cl)cc4)n3)cc2c1 do in these assays?
KDM5B inh: inactive

How did COC(=O)C1=C(C)N=C2SC=C(CC(=O)N(C)Cc3ccco3)N2C1c1cccc(Cl)c1 (stereo not given) do in these assays?
KDM5B inh: inactive

What do the screens show for `CC(=O)c1c(C)nn(CC(=O)N2CCN(c3ccnc(C)c3)CC2)c1C`?
KDM5B inh: inactive

How did Cc1ccc(C)c(CSc2nnc(C(N)Cc3ccccc3)o2)c1 (stereo not given) do in these assays?
KDM5B inh: inactive

How did CCN(CC)CC#CC(OC)(c1ccccc1)C1CCCC1 (stereo not given) do in these assays?
KDM5B inh: inactive

What do the screens show for `COCCC1CN(Cc2nc(-c3cccc(C(F)(F)F)c3)oc2C)CCO1` (stereo not given)?
KDM5B inh: inactive

What do the screens show for `CCCC(C)N1CC2(CCN(C(=O)c3cnc(C)cn3)CC2)OC1=O` (stereo not given)?
KDM5B inh: inactive

Results for N#Cc1ccc(OCc2noc(-c3ccsc3)n2)cc1 ?
KDM5B inh: inactive

How did Cc1ccc(NC(=O)N2CCN(c3nnnn3-c3ccc(Cl)c(C)c3)CC2)cc1F do in these assays?
KDM5B inh: inactive

How did Cc1ccc(-c2nc(C3CC(=O)N(c4ccc(F)cc4)C3)no2)cc1C (stereo not given) do in these assays?
KDM5B inh: inactive

What do the screens show for `FC(F)Oc1ccccc1CN(CC1CCN(C2CCCC2)CC1)CC1CCCO1` (stereo not given)?
KDM5B inh: inactive

How did Clc1ccccc1CN1CC[C@H](c2nnc(-c3ccccc3)o2)C1 do in these assays?
KDM5B inh: inactive

Results for O=C(C1CN(C(=O)c2nn(-c3ccccc3)c(=O)c3ccccc23)c2ccccc2O1)N1CCOCC1 (stereo not given) ?
KDM5B inh: inactive

What do the screens show for `Cc1ccc(-c2cc3c(=O)n(CCNC(=O)C4CCCCC4)ccn3n2)cc1C`?
KDM5B inh: inactive

What do the screens show for `C=CCNC(=O)c1cc(-c2ccc3c(c2)OCO3)on1`?
KDM5B inh: inactive

Results for N#Cc1ccc(C(=O)N2CCCN(S(=O)(=O)c3ccccc3)CCC(=O)NCC2)cc1 ?
KDM5B inh: inactive

How did COC(=O)[C@@H]1Cc2c([nH]c3ccccc23)[C@H]2C[C@@H](NCCCn3ccnc3)C[C@@H](c3ccc(F)cc3)N21 do in these assays?
KDM5B inh: 12.6µM

How did O=C(NCC(F)(F)F)c1cccnc1Nc1cccc(C(F)(F)F)c1 do in these assays?
KDM5B inh: inactive

How did O=C(O)C(c1c[nH]c2ccc(Br)cc12)N1CCN(Cc2cccs2)CC1 (stereo not given) do in these assays?
KDM5B inh: inactive

How did COc1ccc(-c2cc(C(=O)NC3CC3)c3ccccc3n2)c(OC)c1 do in these assays?
KDM5B inh: inactive

Results for CC(=O)N[C@H]1CN(C(=O)c2ccccc2C(F)(F)F)C[C@@H]1C1CC1 ?
KDM5B inh: inactive

How did N#Cc1ccc(-c2c(-c3ccccc3)ncn2CCNc2cccnc2)cc1 do in these assays?
KDM5B inh: 28.2µM

How did Cc1cccc2nc(C(=O)N3CCN(c4cccc(Cl)c4)CC3)cn12 do in these assays?
KDM5B inh: inactive

What do the screens show for `O=C(CCSc1ccccc1Cl)OCC(=O)c1ccc(C2CCCCC2)cc1`?
KDM5B inh: inactive

How did CC(C)NC(=O)CSc1ncc(-c2ccc(F)cc2)o1 do in these assays?
KDM5B inh: inactive

What do the screens show for `COc1ccccc1-c1cc2c(ccn2C)c(C(=O)NCCc2cnc[nH]2)n1`?
KDM5B inh: 40µM

What do the screens show for `Cc1ccc(-c2cc(-c3cccnc3)c3cncn3c2)cn1`?
KDM5B inh: 35.5µM

What do the screens show for `O=C(c1cccnc1)N1C[C@@H]2OCC(=O)N(CC3CC3)[C@@H]2C1`?
KDM5B inh: inactive

How did COc1ccc2[nH]c3c(c2c1)CCNC31CCN(Cc2ccc(C)o2)CC1 do in these assays?
KDM5B inh: 20µM

What do the screens show for `COCCN[C@H]1C[C@@H]2c3[nH]c4ccccc4c3C[C@@H](C(=O)OC)N2[C@H](c2ccccc2)C1`?
KDM5B inh: 28.2µM

Results for CCc1ccc(-n2nnnc2N2CCN(C(=O)Nc3ccc(C)c(F)c3)CC2)cc1 ?
KDM5B inh: inactive

What do the screens show for `c1cncc(-c2nnc([C@H]3CCN(C4CCOCC4)C3)o2)c1`?
KDM5B inh: inactive

How did COc1ccc(-c2nc3ncccc3[nH]2)cc1 do in these assays?
KDM5B inh: 32µM!

What do the screens show for `COc1cccc(O)c1CN1CCCC12Cc1ccccc1CNC2=O` (stereo not given)?
KDM5B inh: inactive

How did O=C(c1ccc(Cl)cc1)N1CCN(c2cc(-c3ccc(F)cc3)[nH]n2)CC1 do in these assays?
KDM5B inh: inactive
